Compounds with a hit are over-represented: about 5.2% of the library has one in this group of screens.
NR3A LBD binder: NR3A (human) ligand-binding domain modulation | Tm shift relative to glycine control, % at 25 µM | NR3A LBD differential scanning fluorimetry, Tm shift; 0% = protein alone, 100% = glycine-bound protein | hit rate 2.5% among 340,000;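 active means melting temperature shift of at least 10% of the positive control shift, at one fixed dose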
Vif imaging: blocks HIV Vif function; HEK293T cells, Vif self-association by quenched fluorescence, imaging, 24 h; inhibition, % at 7.49 µM; hit rate 0.35% among 340,000; AID 602346; in the data active means inhibition above about 50%, passing the limit was not always enough; inconclusive means no clear call, values can overlap the other calls; inactive means below about 31%
SMARCA2 act: increases SMARCA2 function in MMTV reporter cells | hit rate 1% among 370,000 | AID 652017 | activation, % at 9.1 µM | MG213 cells, MMTV-luciferase reporter, dexamethasone, overnight; in the data active means activation above about 7.8%
esBAF inh: inhibitors of esBAF chromatin remodeling in mouse ES cells; reporter increase, % at 12.5 µM; hit rate 2% among 350,000; Bmi1-luciferase knock-in reporter, 24 h; 100% = twice the neutral-well signal; AID 602393; in the data active means activation above about 40%; inconclusive means no clear call, values can overlap the other calls;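 further: a rise in the Bmi1 reporter signal indicates esBAF inhibition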
NadD inh: NadD (S. aureus) enzyme inhibition | hit rate 0.78% among 360,000 | purified NadD enzyme, colorimetric absorbance read-out | inhibition, % at 20 µM; in the data active means inhibition above about 26%
SKN-1 inh: C. elegans SKN-1 inhibition | C. elegans VP596 Pgst-4::GFP/RFP ratio, acrylamide-induced, 24 h | inhibition, % at 21.8 µM | hit rate 0.49% among 360,000 | AID 624304;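 active means interference check ratio from 0.5 to 1.5 plus GFP to RFP signal ratio inhibition reaching or exceeding a fixed threshold, cut at about 30% in these data, passing the limit was not always enough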
Of the large screens only hits and unclear results are named; the others gave an inactive call.

c1cc2c3c(cccc3c1)NC1(CCCCCC1)N2	none
CSc1ccccc1OCc1cc(C(=O)N(C)CC2COCCO2)no1 (stereo not given)	NR3A LBD binder 12.6
CC(C)Nc1nc(Cl)nc(N(C#N)CN2C(=O)c3ccccc3C2=O)n1	SMARCA2 act 14 (no result: esBAF inh)
N#Cc1ccc(CSc2ccccn2)c(Cl)c1	none
O=c1cc(-c2ccc(O)cc2)oc2ccc3ccccc3c12	NR3A LBD binder 24
CCOc1ccccc1NS(=O)(=O)c1ccc(OC)c(OC)c1	none
Cc1ccc(NC(=O)c2nc[nH]c2C(=O)Nc2ccccc2F)cc1	Vif imaging 90 (no result: NR3A LBD binder)
Cc1ccc(S(=O)(=O)c2nc(Nc3ccccc3)sc2Cl)cc1	none
COc1cccc(NC(=O)C[C@H]2CC[C@H]3[C@@H](COc4ccc(NC(=O)C5CC5)cc4C(=O)N3C)O2)c1	none (no result: NR3A LBD binder, Vif imaging, SMARCA2 act, NadD inh, SKN-1 inh)
CN1CCN(C(=O)c2ccccc2N(Cc2ccccc2)S(C)(=O)=O)CC1	SKN-1 inh 40.3
CO[C@@H](CN(C)Cc1cc(F)ccc1F)[C@@H](C)CN([C@H](C)CO)S(=O)(=O)c1ccc(F)cc1	none (no result: NR3A LBD binder, Vif imaging, SMARCA2 act, NadD inh, SKN-1 inh)
CCOc1ccc(NC(=O)c2ccc(-c3csc(C)n3)cc2)cc1	none
CSCC(=O)N1CCC(n2nccc2NC(=O)c2ccc3c(c2)OCO3)CC1	esBAF inh 58
CSc1ccccc1OCc1cc(C(=O)N(C)Cc2nonc2C)no1	NR3A LBD binder 13.1, Vif imaging inconclusive, esBAF inh 65.1
COc1ccc(-c2cc(=O)oc3cc(OCC(=O)N(C)C)ccc23)cc1	SKN-1 inh 37
NC(=O)C1CC(=O)N(c2ccc(OCc3ccc(Cl)cc3Cl)cc2)C1 (stereo not given)	none
CC(C)(CO)NC(=O)c1ccc2nc(Cc3cccc(Cl)c3)oc2c1	esBAF inh 43
CCOc1ccc(-c2c(C(=O)N/N=C/c3c[nH]c4ccccc34)nnn2-c2nonc2N)cc1	NR3A LBD binder 32.4
CC(=O)N(C)C[C@H]1Oc2ncc(C#Cc3cccc(F)c3)cc2C(=O)N([C@@H](C)CO)C[C@H]1C	none (no result: NR3A LBD binder, Vif imaging, SMARCA2 act, NadD inh, SKN-1 inh)
C/C=C/c1cnc2c(c1)C(=O)N([C@@H](C)CO)C[C@@H](C)[C@@H](CN(C)Cc1ccc(F)cc1)O2	none (no result: NR3A LBD binder, Vif imaging, SMARCA2 act, NadD inh, SKN-1 inh)
COc1cc(OC)cc(-c2nnc(SCc3cccnc3)o2)c1	none
CC(C)NC(=O)N(C)C[C@@H]1Oc2ncc(C#Cc3ccccc3F)cc2C(=O)N([C@@H](C)CO)C[C@H]1C	none (no result: NR3A LBD binder, Vif imaging, SMARCA2 act, NadD inh, SKN-1 inh)
CCOc1ccc2nc(NC(=O)C34CC5CC(CC(NC(C)=O)(C5)C3)C4)sc2c1	esBAF inh 58
COc1cc(C(=O)N=c2sc3ccccc3n2C)cc(OC)c1OC	none (no result: esBAF inh)
CCCCCC(=O)N1CC2(CC(c3cccc(NC(=O)CC(c4ccccc4)c4ccccc4)c3)=NO2)C[C@@H]1C(N)=O (stereo not given in full)	none
C[C@H](CO)N1C[C@H](C)[C@H](CN(C)Cc2ccc(C(F)(F)F)cc2)Oc2ccc(NC(=O)c3ccncc3)cc2C1=O	none (no result: NR3A LBD binder, Vif imaging, SMARCA2 act, NadD inh, SKN-1 inh)
CC(Sc1nnc(NCc2ccccc2)s1)C(=O)Nc1ccc2c(c1)C(=O)c1ccccc1C2=O (stereo not given)	NadD inh 38 (no result: esBAF inh)
Cc1sc(-n2c(C)cc(/C=C3\SC(=S)NC3=O)c2C)c(C#N)c1C	NadD inh 25
O=C(Nc1ccc(F)cc1)N[C@H]1CC[C@@H](CCn2cc(C3(O)CCCC3)nn2)O[C@@H]1CO	none (no result: NR3A LBD binder, Vif imaging, SMARCA2 act, NadD inh, SKN-1 inh)
COc1cc(OC)cc(-c2nc(-c3ccccc3)no2)c1	esBAF inh 48
O=[N+]([O-])c1ccc(-c2nc(Nc3cccc(O)c3)c3ccccc3n2)cc1	NR3A LBD binder 30
COC(=O)c1cccc(NC(=O)Nc2ccc(Cl)cc2)c1	NR3A LBD binder 35 (no result: Vif imaging)
O=C(c1ccc(F)cc1)c1ccc(N2CCCC2)cc1	esBAF inh 65
C[C@@H]1CN([C@H](C)CO)C(=O)c2cc(NC(=O)Nc3ccc(C(F)(F)F)cc3)ccc2O[C@H]1CN(C)S(=O)(=O)c1cccs1	NR3A LBD binder 17.4
COc1cc2oc3cc(C)oc(=O)c3c2cc1OC	NR3A LBD binder 16 (no result: esBAF inh)
OCCN=c1cc(-c2ccccc2)oc2ccc(Cl)cc12	esBAF inh 46 (no result: SMARCA2 act)
O=C(c1ccc(F)cc1)c1ccc(N2CCCCC2)cc1	none
COCC(=O)N(C)C[C@@H]1Oc2cc(-c3cccnc3)ccc2S(=O)(=O)N([C@H](C)CO)C[C@H]1C	none (no result: NR3A LBD binder, Vif imaging, SMARCA2 act, NadD inh, SKN-1 inh)
C[C@@H]1CN([C@H](C)CO)C(=O)CCCn2cc(nn2)CO[C@@H]1CN(C)C(=O)Nc1ccc(C(F)(F)F)cc1	none (no result: NR3A LBD binder, Vif imaging, SMARCA2 act, NadD inh, SKN-1 inh)
CC(C)NC(=O)N(C)C[C@@H]1OCCCC[C@H](C)Oc2ccc(NC(=O)NC3CCCCC3)cc2C(=O)N([C@@H](C)CO)C[C@H]1C	none (no result: NR3A LBD binder, Vif imaging, SMARCA2 act, NadD inh, SKN-1 inh)
CC(=O)Nc1ccc2[nH]c3ccccc3c2c1	none

Screening results from PubChem.
